Assay results reported in PubChem BioAssay AID2314 (National Center for Advancing Translational Sciences (NCATS), 2010).
“And” between values parts separate entries of the source, which are not always exact repeats. Identical values can stand only once. About 37,000 (12%) of roughly 300,000 compounds were called active. What follows is part of a selection rich in actives, with near analogues and random picks from the rest. Unmarked numbers belong to inactive results. No stated cut-off is given here; in the data, active means max response mostly above about 13% (no sharp cut-off); inactive means mostly below about 14%.

Assay: Cycloheximide Counterscreen for Small Molecule Inhibitors of Shiga Toxin; further: read at 38.3 µM for the half of the compounds with a filed dose; 0% is about no effect
Settings: cell reporter, cycloheximide protein synthesis inhibition counterscreen; active compounds read high

Row | Compound | max response
1 | O=C(/C=C/c1cccc([N+](=O)[O-])c1)N1CCN(Cc2ccccc2)CC1 | 21.5%
2 | CCOC(=O)c1cc2cc(C)ccc2[nH]1 | 39.7% (active)
3 | COc1ccccc1CCNC(=O)c1c(C)nn(CC(C)C)c1Cl | 39% (active)
4 | O=C(Cn1c(=O)n(CC2CS2)c2ccccc21)N1CCCCC1 (centres undefined) | 0.367%
5 | O=C(CNC(=O)c1ccccc1F)c1ccc(Br)cc1 | 57.7% (active)
6 | O=C(CN1CCN(S(=O)(=O)/C=C/c2ccccc2)CC1)Nc1ccc(N2CCOCC2)cc1 | -1.05%
7 | CC(c1ccccn1)N(C)C(=O)c1ccc2nc(Cc3cccc(Cl)c3)oc2c1 (centres undefined) | 52.7% (active)
8 | O=C(NCCCN1CCOCC1)c1cc(-c2ccc(Cl)cc2)on1 | -2.13%
9 | C=CCn1c(SCc2c(C(=O)OC)sc(N)c2C(=O)OC)nnc1-c1ccc(Cl)cc1 | -1.63%
10 | CCCc1nnc(SCC(=O)Nc2ccc(C(=O)OCC)cc2)o1 | 3.14%
11 | O=C(N/N=C/c1cccc(O)c1)c1cc2c(ccc3ccccc32)o1 | 8.61%
12 | Cn1c(=NC(=O)c2ccco2)sc2cccc(F)c21 | 72.9% (active)
13 | Cc1ccc(Nc2nc(C)cc(C)c2C(N)=O)cc1 | -4.97%
14 | CCOC(=O)N1CCC(N2Cc3cccc(C(=O)Nc4c(C)cccc4CC)c3C2=O)CC1 | -3.86%
15 | O=C(Nc1ccc(Cl)cc1)Nc1ccc(Oc2cccnc2)nc1 | 46.4% (active)
16 | Cc1nc2nc(CSc3nc4ccccc4s3)cc(=O)n2[nH]1 | -7.38%
17 | Cc1ccc(C(=O)NNC2=Nc3cc([N+](=O)[O-])ccc3OC2)cc1 | 20.2% (active)
18 | O=C(NC(=S)Nc1ccc(NC(=O)c2cccs2)cc1)c1ccc([N+](=O)[O-])cc1 | 0.608%
19 | Cc1ccccc1CSCC(=O)NC(=O)NC(C)(C)C | 9.92%
20 | COc1ccc(N2CCN(S(=O)(=O)c3ccc4c(c3)N(C(C)=O)CCO4)CC2)cc1 | 2.5%
21 | Cc1ccc(NC(=S)N(CCCN2CCCC2)Cc2cccn2Cc2ccc(Cl)cc2)cc1 | -7.32%
22 | O=C(O)CCCc1ccccc1 | -4.62% and -1.89%
23 | Cc1cc(C)cc(N(CC(=O)NC2CCCC2)C(=O)CCC(=O)Nc2nccs2)c1 | -5.07%
24 | Cc1cccnc1CCNC(=O)C1CCC(=O)N(Cc2cccc(F)c2)C1 (centres undefined) | -2.2%
25 | O=C(COC(=O)CSc1nnc(-c2ccc(Cl)cc2)o1)Nc1cc(Cl)cc(Cl)c1 | -1.68%
26 | CC(=O)Nc1ccc(NC(=S)NC(=O)c2ccc([N+](=O)[O-])c(C)c2)cc1 | 17.1% (active)
27 | CCOC(=O)c1cnc(SCc2nc(N)nc(Nc3ccc(OC)cc3)n2)nc1N | 19.8%
28 | COc1cccc(N(CC(=O)Nc2cccc(N(C)S(C)(=O)=O)c2)S(C)(=O)=O)c1 | -2.16%
29 | Cn1ncc(Br)c1C(=O)NC1CCCC1 | -6.23%
